Screens from PubChem BioAssay.
sEH inh: soluble epoxide hydrolase (human) inhibition | P34913 | recombinant human sEH enzymatic activity assay | inhibition, % at 2 µM | 91,000 compounds, 0.34% hits; in the data active means inhibition above about 80%
Target sequence (P34913 whole entry, looked up): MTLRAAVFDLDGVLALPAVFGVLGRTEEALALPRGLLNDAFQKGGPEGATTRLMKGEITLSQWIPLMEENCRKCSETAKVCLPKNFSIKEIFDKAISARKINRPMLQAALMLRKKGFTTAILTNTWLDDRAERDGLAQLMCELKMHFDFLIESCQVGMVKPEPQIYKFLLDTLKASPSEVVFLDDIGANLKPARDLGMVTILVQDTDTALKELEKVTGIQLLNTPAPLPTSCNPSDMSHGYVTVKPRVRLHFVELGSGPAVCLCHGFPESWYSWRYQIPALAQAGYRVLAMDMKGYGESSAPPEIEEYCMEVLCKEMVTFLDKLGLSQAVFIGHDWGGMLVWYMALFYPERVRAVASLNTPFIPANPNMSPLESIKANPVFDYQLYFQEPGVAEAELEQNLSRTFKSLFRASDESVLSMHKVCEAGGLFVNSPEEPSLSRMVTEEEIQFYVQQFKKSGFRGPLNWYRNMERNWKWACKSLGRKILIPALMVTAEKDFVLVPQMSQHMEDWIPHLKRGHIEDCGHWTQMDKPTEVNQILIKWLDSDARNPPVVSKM
MRP1 act: MRP-1 activation; 140,000 compounds, 0.61% hits; H69AR cells + doxorubicin, viability rescue, CellTiter-Glo; viability increase, % at 10 µM;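 active means viability gain under doxorubicin at or above a set limit, the compound median plus 3 SD, cut at about 4.7% in these data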;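 further: MRP-1 overexpressing cells given doxorubicin 25 µM after compound pretreatment; 18-22 h compound pretreatment then 72 h with doxorubicin before readout; 0% = doxorubicin-only wells and 100% = vehicle-treated cells without doxorubicin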
MRP resist rev: compounds reversing MRP-mediated drug resistance. differential viability (reversal), % at 10 µM. H69AR cells + 2 uM doxorubicin, CellTiter-Glo, 72 h. AID 602. 85,000 compounds, 0.04% hits;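 active means viability drop by adding the cancer drug above about 55%, with treated viability meeting a 40% cutoff, limit read from the data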;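 further: viability without doxorubicin minus viability with 2 µM doxorubicin for each compound; larger differential means the compound sensitizes cells more to doxorubicin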
sEH act: soluble epoxide hydrolase (human) activation; activation, % at 2 µM; P34913; purified human sEH enzymatic activity, activator screen; 91,000 compounds, 0.04% hits; in the data active means activation above about 37%
Starred values were filed as active, the others as inactive; / = not tested or not shown. This is a sample that favours compounds with a hit; in the whole collection about 0.76% have one here.

SMILES	sEH inh	MRP1 act	MRP resist rev	sEH act
CC(OC(=O)CCCCCN=C1NS(=O)(=O)c2ccccc21)C(=O)Nc1cc(Cl)cc(Cl)c1 (stereo unspecified)	/	-2.2	/	/
Cc1ccc(NC(=O)CCNC(=O)c2ccc(Cl)cc2)cc1F	/	5.4*	/	/
Cc1ccc(C)c2[nH]c(=O)c(CN(Cc3ccco3)S(=O)(=O)c3ccc4c(c3)OCCO4)cc12	7.8	5.4*	-8.7	-8.9
COc1cccc(/C=N/NC(=O)C(=O)N2CCCC2)c1OC	-12.3	-2.0	/	14.9
CCCCC(CC)CNC(=O)C1CCCN(S(=O)(=O)c2cnc[nH]2)C1 (stereo unspecified)	83.3*	1.5	12.7	-83.3
COc1cc(C)ccc1N(CCCN1C(=O)c2cccc3cccc(c23)C1=O)C(=O)c1cccs1	/	8.7*	/	/
Brc1cc2c(cc1COc1ccc(-c3nn[nH]n3)cc1)OCO2	3.4	5.0*	-30.8	-3.3
O=C(CSc1nc2ccccc2n1-c1ccccc1)Nc1ncc(Cl)cc1Cl	/	3.0	/	/
O=C(Nc1ccc2c(c1)OCCO2)NC1CCCCC1	88.9*	-1.1	4.8	-89.0
Cc1ccc(C(C)C)c(OCc2nc(-c3nonc3N)no2)c1	-12.9	6.4*	9.1	11.7
N#Cc1nc(COc2ccc(Br)cc2)oc1N1CCCC1	10.3	7.3*	-7.4	-8.1
CC(Sc1nc2ccccc2s1)C(=O)Nc1nnc(C(C)C)s1 (stereo unspecified)	-38.7	-1.3	-1.5	37.3*
Cc1ccc(-n2nnnc2SCC(=O)NCCC2=CCCCC2)c(C)c1	82.5*	-0.2	7.1	-82.2
Cc1nnc(NC(=O)C2COc3ccccc3O2)s1 (stereo unspecified)	/	1.9	6.3	/
COc1ccc(-c2nnc(SC(C)C(=O)NNC(=O)c3ccc(C)cc3)o2)cc1 (stereo unspecified)	/	4.4	/	/
CCCCCCCC1CC(CSc2ncn[nH]2)OC1=O (stereo unspecified)	-0.2	10.1*	8.7	-0.1
O=C(Nc1ccc(Cc2ccncc2)cc1)C1CC1	9.9	-0.1	0.6	-12.2
Cc1ccc2cc(CN(CC3CCCO3)S(=O)(=O)c3ccc4c(c3)OCCO4)c(=O)[nH]c2c1C (stereo unspecified)	-0.8	/	-5.0	4.4
O=C(Nc1cccc(F)c1)NC1CC2CCCC(C1)N2C1CC1 (stereo unspecified)	83.5*	-0.4	-4.5	-83.6
CCC(Sc1nc(C)cc(=O)[nH]1)C(=O)Nc1nnc(C)s1 (stereo unspecified)	20.3	-0.6	-2.9	-17.2
COc1ccc(CNC(=O)C2CCC(CNS(=O)(=O)c3cccc4nsnc34)CC2)cc1 (stereo unspecified)	95.2*	0.1	10.1	-95.3
O=C(c1cccs1)N1N=C(c2ccccc2)CC1c1ccccc1 (stereo unspecified)	-14.1	-0.6	/	14.1
COc1ccc(OC)c(-c2csc(NC(=O)C3c4ccccc4Oc4ccccc43)n2)c1	/	9.4*	/	/
CCCCNc1oc(-c2ccc(OC)cc2)nc1S(=O)(=O)c1ccccc1	15.1	6.2*	6.5	-13.2
CC(C)CNC(=S)NC(=O)c1ccc(Cl)cc1Cl	/	-1.4	/	/
SMILES	sEH inh	MRP1 act	MRP resist rev	sEH act
S=c1[nH]nc(COc2ccc(Cl)cc2)o1	/	4.9*	6.3	/
Cc1nc2ccccc2c(=O)n1/N=C/c1c(O)ccc2oc3c(c12)CCCC3	8.6	5.9*	-13.8	-8.6
S=C(Nc1cccc(Cl)c1Cl)Nn1cnnc1	/	0.1	/	/
COc1ccc(C(=O)NCCn2cc(SCC(=O)Nc3nnc(C)s3)c3ccccc32)cc1	0.9	7.9*	-35.5	4.1
COc1cc(CNC(=O)c2cccc(COc3ccc(Cl)cc3)c2)cc(OC)c1	/	4.8*	/	/
Cc1onc(-c2ccccc2Cl)c1C(=O)Nc1nnc(-c2ccc(F)cc2)s1	-1.3	1.5	/	1.0
COc1ccc(C(=O)CSc2nnc(CN3CCCC3)n2-c2ccc(F)cc2)c(OC)c1	/	-3.2	/	/
Cc1ccc(OCc2nc(-c3ccc(Cl)cc3)n[nH]2)cc1	17.5	5.4*	7.5	-14.5
CCc1ccc2[nH]c(=O)c(CN(Cc3ccco3)S(=O)(=O)c3ccc4c(c3)OCCO4)cc2c1	-42.4	-3.6	-4.2	39.1*
O=[N+]([O-])c1cccc(N/N=C/c2cccc3ccccc23)c1	/	-1.6	/	/
COc1ccc(-c2cc(C(=O)Nc3sc4c(c3C#N)CCCC4)c3ccccc3n2)cc1	/	6.0*	/	/
CCC1(C)Cc2c(sc3nnn(CC(=O)Nc4ccccc4C)c(=O)c23)CO1 (stereo unspecified)	12.1	1.2	/	-9.9
COCC(=O)Nc1nnc(COc2ccc(Cl)cc2)s1	0.3	5.4*	0.6	2.7
Cc1ccc(OCc2nnc(SCC(=O)Nc3cccc4ccccc34)n2-c2ccccc2)cc1	-7.2	6.3*	-18.9	13.2
COc1ccc(C2=NN(C(=O)c3cccs3)C(c3ccc(OC)cc3)C2)cc1 (stereo unspecified)	/	7.5*	/	/
Oc1ccc(N=C/C=C/c2ccc(Br)cc2)cc1-c1nc2ccccc2s1	/	-3.6	/	/
C/C(=N\Nc1cccc(Cl)c1)c1ccc(-n2ccnc2)cc1	/	-1.3	/	/
Cc1ccc(N2C(=O)C(NC(=O)c3ccccc3)(C(F)(F)F)C3=C2CC(C)(C)CC3=O)cc1 (stereo unspecified)	/	-0.8	/	/
CCc1nnc(NC(=O)CCC(=O)N2CCN(CCOc3ccc(C)cc3)CC2)s1	-2.7	5.6*	7.7	2.3
O=C(NC1CCCCC1)NC1CC2CCC(C1)N2Cc1nnnn1Cc1ccc2c(c1)OCO2 (stereo unspecified)	94.7*	0.3	5.7	-94.6
N#CC(C#N)=NNc1ccc(S(=O)(=O)N2CCCC2)cc1	/	5.1*	/	/
O=C(Nc1nc(-c2ccccn2)cs1)C1CC(=O)N(c2ccc3c(c2)OCCO3)C1 (stereo unspecified)	/	-2.5	/	/
O=C(O)CSc1ncn[nH]1	2.6	-1.1	-15.4	0.9
O=C(O)c1ccc(CSc2ncn[nH]2)cc1	-3.0	-1.7	21.4	4.3
COc1cc(NC(=S)N2CCN(c3ccccn3)CC2)cc(OC)c1	/	0.9	/	/
SMILES	sEH inh	MRP1 act	MRP resist rev	sEH act
N#C/C(=N\Nc1ccc(S(=O)(=O)N2CCCCC2)cc1)C(N)=S	/	-2.0	/	/
Cc1ccc(NC(=O)CSc2nnc(-c3cccs3)o2)cc1S(=O)(=O)N1CCCCC1	/	1.6	/	/
CCOC(=O)CSc1nc2ccccc2c(=O)n1CC1CCCC1	3.3	-1.7	-8.5	-3.3
N#Cc1nc(COc2ccccc2)oc1N1CCOCC1	7.1	0.8	18.8	-5.6
Cc1cc(=O)[nH]c(SCC(=O)Nc2nnc(CC(C)C)s2)n1	7.8	-0.4	6.9	-8.6
Cc1ccc(S(=O)(=O)N2CCN(c3ccc(C(=O)N4CCOCC4)cc3[N+](=O)[O-])CC2)cc1	/	-1.9	/	/
COc1cccc(/C=N/NC(=O)C(C)n2nc(C)c([N+](=O)[O-])c2C)c1O (stereo unspecified)	/	9.0*	/	/
Cc1cccc(NC(=O)CCC(=O)N/N=C/c2cc([N+](=O)[O-])ccc2O)c1	/	4.9*	/	/
COc1ccccc1NC(=O)c1ccc(NC(=O)CSc2n[nH]c(N)n2)cc1	/	-0.4	/	/
CC(C)Oc1cccc(C(=O)NC(=S)Nc2ccccc2)c1	/	-3.4	/	/
CC(C)Cc1nnc(NC(=O)CSc2ncn[nH]2)s1	-3.1	5.3*	13.1	0.6
O=C(Nc1ccon1)c1cc2c(s1)CCCC2	25.7	4.8*	1.9	-24.8
O=C(CSc1nnc2c3ccccc3c3ccccc3c2n1)Nc1ccccc1F	1.2	-2.6	/	-0.5
O=C(Nc1ccon1)c1cc2c(s1)CCCCCC2	32.6	2.1	5.4	-30.6
Oc1cccc2ccc[n+](CC(O)Cn3c4ccccc4c4ccccc43)c12 (stereo unspecified)	/	-2.1	/	/
Cc1cccc(C)c1OCc1nnc(NC(=O)CSc2ccc(Cl)cc2)s1	/	0.8	/	/
